Compound activity deposited in PubChem BioAssay by several laboratories.
Only some compounds are listed: those with a hit (about 8.7% of all), similar ones and a draw of the others.
PostGolgi yeast: phenotypic screen on post-Golgi transport, primary screen | inhibition, % at 10 µM | 98,000 compounds, 0.9% hits | post-Golgi transport phenotypic cell assay | AID 739, 2007;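 also: yeast cells grown in 1536-well plates; yeast grown about 18 h at 30C before absorbance read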
TNAP act mid DEA: human TNAP enzyme activators, primary screen, biochemical, luminescent, intermediate phosphate acceptor level; purified TNAP, CDP-star luminescence, 100 mM DEA, 30 min; hits give high values; scale: 0 levamisole-inhibited, 1 vehicle-only enzyme; activation factor at 20 µM; Alkaline phosphatase, tissue-nonspecific isozyme (Homo sapiens), P05186; 64,000 tested, under 10 active;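 active = activation factor of at least 2 at 20 µM, relative to controls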
DAT uptake mod: changed hDAT dopamine uptake under cocaine IC80, either direction, primary screen, cocaine antagonist project, cell-based, LLC-PK1 hDAT, [14C]-dopamine uptake, MLSMR; Sodium-dependent dopamine transporter (Homo sapiens), Q01959; LLC-PK1 hDAT cells, [14C]-dopamine uptake with cocaine IC80; actives deviate in either direction; B-score at 10 µM; 110,000 compounds, 1.3% hits;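 active = Z score or B-score, a plate-position-corrected score, falls beyond the plate's 99.7% confidence bounds, in either direction; inactive = both scores lie inside the 99.7% bounds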;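 also: scored against the spread of the other compound wells on the same plate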
PostGolgi ctrl: growth inhibition of yeast control strain, primary screen, counter-screen for post-Golgi transport modulator project | efflux-deficient yeast background strain, growth absorbance A615, 16 h | inhibition, % at 10 µM | 98,000 compounds, 5% hits
Smad3 FoxH1 inh: Smad3/FoxH1 peptide binding inhibitors, primary screen, biochemical, TR-FRET | TR-FRET Smad3/Dy647-FoxH1 peptide binding, europium anti-His | inhibition, % at 25 µM | 88,000 compounds, 0.29% hits;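 active = compounds that reduce the energy-transfer binding signal between the protein and its labelled peptide by more than half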;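 also: 0% = Smad3 plus labelled peptide maximal FRET and 100% = peptide-only background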
Cav32 inh: Cav3.2 calcium influx blockers – cell-based, Fluo-4 calcium fluorescence, FDSS, MLSMR library, primary screen. Cav3.2-expressing cells; hits give low values. B-score at 10 µM. 100,000 compounds, 4% hits. Voltage-dependent T-type calcium channel subunit alpha-1H (Homo sapiens), O95180;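 active = single-dose well whose peak fluorescence ratio is a statistical outlier from its plate by either plate-standardised score or position-corrected B-score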
* = called active by the depositor; · = no result given. Rule as the data show it, unless noted: active = inhibition above about 30%; inactive = the rest.

SMILES | PostGolgi yeast | TNAP act mid DEA | DAT uptake mod | PostGolgi ctrl | Smad3 FoxH1 inh | Cav32 inh
O=C(CN(c1ccc(F)cc1)S(=O)(=O)c1ccc2c(c1)OCCO2)NCc1ccccc1 | 17.4 | · | -0.0823 | 18.9 | 8.6 | 1.28
CCOC(=O)C1=C(C)N=c2s/c(=C3\C(=O)Nc4ccccc43)c(=O)n2C1c1ccc2c(c1)OCO2 (configuration not stated) | 1.4 | 0.7 | 0.727 | 5.1 | 6.3 | ·
Cn1cccc1Cc1nnc(SCC(=O)Nc2ccc3c(c2)OCCO3)n1CCc1ccccc1 | -6.8 | 0.9 | 2.54* | 14.6 | -1.6 | -10.7*
COc1cccc(NC(=O)c2ccccc2-c2nc(-c3ccc(Cl)cc3)no2)c1 | -7.4 | 0.9 | 0.00117 | 35.4* | 10.9 | -2.48
CCOC(=O)C1=C(C)N=C2SC(C)C(=O)N2C1c1ccc(C(=O)OC)cc1 (configuration not stated) | -4.5 | 0.9 | 0.0599 | -5.2 | · | -7.5*
CCN(CC)CC(=O)Nc1c(C)cccc1C | · | 0.8 | · | · | 3.5 | ·
COC(=O)c1ccccc1NC(=S)NC(=O)COc1ccc(C)cc1 | · | · | -0.319 | · | · | 0.392
O=C(CSc1nnc(-c2ccco2)n1Cc1ccccc1)c1ccccc1 | -0.5 | 0.9 | 3.44* | 12.7 | -1.2 | -3.59
CCN(CC(=O)Nc1c(C(=O)OC)[nH]c2ccc(Cl)cc12)c1ccc2c(c1)OCO2 | 19.3 | 0.9 | 1.42 | 56.6* | 9.6 | -0.937
Cc1cc(C)c2c(n1)nn1c(N3CCN(c4ccccn4)CC3)cc(C)nc21 | · | 1 | · | · | 0.3 | ·
Nc1cc(-c2ccc(Cl)cc2)nn1S(=O)(=O)c1cccc2nsnc12 | 58.0* | · | 0.986 | 65.7* | -6.6 | -6.4*
O=c1c(O)c(-c2cccs2)oc2ccc(Cl)cc12 | 2.1 | · | 0.282 | 21.1 | -3.4 | -4.76*
O=c1cc(-c2ccccc2Cl)oc2c(NS(=O)(=O)c3cc(Cl)cc(Cl)c3O)ccc(O)c12 | · | · | -6.33* | · | · | -2.41
CCc1ccc(NC(=O)CSc2nnc(Cc3cccn3C)n2-c2ccc(F)cc2)cc1 | -5.1 | 0.9 | 0.0313 | 9.2 | 7.0 | -4.15*
CCN(CC)c1nc(-c2cccc(OC)c2O)nc2ccccc12 | -2.9 | 0.9 | -0.385 | 31.8* | -0.7 | 1.15
CCCCC1=CC2=CC(=O)C(C)(OC(=O)CC)C(=O)C2=CN1c1ccccc1 (configuration not stated) | · | · | -2.92* | · | · | -0.46
Cc1ccc(NC(=O)CSc2nnc(Cc3cccn3C)n2-c2ccc(F)cc2)cc1 | -3.5 | 0.8 | 0.067 | 12.6 | -12.7 | -3.86*
COc1cc(OC)cc(-c2nc(-c3cc4cc(C)ccc4nc3OC)no2)c1 | 15.4 | 0.9 | -1.08 | 7.7 | 21.1 | -1.3
COc1ccc(Cn2nnc3c(=O)[nH]c(C(=O)NCCc4ccc(F)cc4)nc32)cc1OC | 1.3 | 1 | 1.01 | 31.4* | 10.2 | 0.79
O=C1c2ccccc2C(=O)N1CCN1CCCCC1 | -0.3 | 0.9 | · | 4.5 | 13.1 | ·
CCCCCNC(=O)C(C)NS(=O)(=O)c1ccc(OC)cc1 (configuration not stated) | 19.5 | 0.9 | -0.522 | 0.1 | -9.2 | ·
Cc1ccc2cc(CN(CC3CCCO3)C(=O)c3ccco3)c(=O)[nH]c2c1C (configuration not stated) | · | 0.9 | · | · | -5.3 | ·
O=C(CCSc1ccccc1)Nc1nccs1 | -5.6 | · | -0.456 | 13.9 | -3.2 | -0.975
O=C(Nc1ccccc1C(=O)NCc1ccc(Cl)cc1)c1ccco1 | 17.1 | 0.9 | · | 12.6 | 15.5 | ·
CCOC(=O)C(C)Oc1ccc2c(C)cc(=O)oc2c1C(C)=O (configuration not stated) | 33.0* | 0.9 | -1.18 | 2.8 | -5.5 | 0.285
SMILES | PostGolgi yeast | TNAP act mid DEA | DAT uptake mod | PostGolgi ctrl | Smad3 FoxH1 inh | Cav32 inh
O=C(c1cccc(Br)c1)N1CCN(C(=O)c2cccc(Br)c2)CC1 | · | · | 2.18* | · | -0.5 | 0.68
O=c1c(O)c(-c2cccs2)oc2ccccc12 | -6.1 | 0.8 | -0.00395 | 3.0 | 7.9 | -3.77*
CCOC(=O)CSc1nc2c(sc(=S)n2-c2ccccc2OC)c(=O)n1Cc1ccco1 | 2.3 | · | -4.32* | 19.1 | 0.8 | -5.63*
CCCCc1ccc(NS(=O)(=O)N(C)C)cc1 | 11.6 | 0.9 | -0.0138 | 11.2 | 10.6 | -4.29*
Cn1cccc1Cc1nnc(SCC(=O)Nc2ccc(F)cc2)n1CCc1ccccc1 | 4.5 | 1 | -1.08 | 23.1 | -3.2 | -7.36*
CCCn1c(SCC(=O)Nc2ccccc2C(=O)OC)nc2c1c(=O)n(C)c(=O)n2C | -10.3 | 0.8 | -0.416 | 14.9 | 2.0 | -1.52
O=[N+]([O-])c1cc(S(=O)(=O)C(F)(F)F)ccc1Sc1nc2ccccc2[nH]1 | 26.8 | · | 0.0556 | 70.1* | -7.6 | -4.55*
CC(c1cccs1)N(C(=O)Nc1ccccc1)C1CCCCC1 (configuration not stated) | 1.1 | · | -0.211 | 27.0 | 4.3 | -2.37
CCOC(=O)Cc1csc(NC(=S)NC(=O)c2ccc(F)cc2)n1 | 4.4 | · | · | 40.7* | · | ·
CCc1ccc2[nH]c(=O)c(C(c3nnnn3CC3CCCO3)N3CCN4CCCC4C3)cc2c1 (configuration not stated) | -12.3 | 0.9 | -0.0878 | 30.3* | 6.9 | 0.0656
CC(O)[C@H]1CNC(=O)C(=O)N1CC1(c2ccccc2)CC1 (some centres not stated) | · | · | 1.19 | · | · | -1.32
O=C(COC(=O)CCc1ccc(S(=O)(=O)N2CCOCC2)cc1)Nc1ncc(C(F)(F)F)cc1Cl | 2.4 | · | 0.685 | 1.2 | 1.4 | 1.28
COc1ccc2sc(NC(=O)CC(C)C)nc2c1 | 1.2 | 0.9 | 0.334 | 14.8 | 1.3 | -1.33
CC(C)COC(=O)c1cc(-c2ccc(/C=N/n3cnnc3)o2)ccc1Cl | 5.2 | 0.9 | 0.517 | 36.1* | 8.9 | -0.325
Nc1cc(=O)[nH]n1C1CCN(c2ccccc2)CC1 | 0.6 | 0.9 | 0.335 | 1.2 | -19.2 | 0.413
CCCOC(=O)c1cc(-c2ccc(/C=C3/C(=O)N(C)C(=O)C(C#N)=C3C)o2)ccc1Cl | · | · | · | · | -1.1 | ·
O=C(CSc1nnc(-c2ccccc2)c(-c2ccccc2)n1)N1CCc2ccccc21 | 15.7 | · | 1.56 | 17.1 | · | -4.53*
CC(CN1CCCCC1)OC(=O)C1c2ccccc2Oc2ccccc21 (configuration not stated) | 9.9 | · | 0.546 | 10.3 | 7.1 | -0.379
